A short description of assay [1]: E. coli DRC41 culture turbidity changes, primary screen, E. coli filamentation inducer project, strain DRC41, OD650, 48 h (AID 1152).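 Further: E. coli MC1000 strain DRC41 lacking acrAB efflux pump and sulA.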 The conditions noted are these: E. coli DRC41 (acrAB sulA), higher = more signal, called active from +8 up or from −8 down.
Assay [2] can be described thus: small-molecule binders of probe aLefty1, primary screen, biochemical, small-molecule microarray, 635/667 nm fluorescence (AID 1153).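 Further: score merges spot fluorescence with signal-to-noise ratio from the scanned slide images.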 To be noted: higher = more signal.
Assay [3] can be described thus: PSAC antagonists in infected red cells, primary screen, cell-based, P. falciparum Indochina, OD700, 1 h (AID 1154). To be noted: P. falciparum Indochina infected RBC osmotic lysis, higher = more signal, called active from +8 up or from −8 down.
Assay [4] can be described thus: PSAC antagonists in infected red cells, primary screen, cell-based, P. falciparum Indochina, OD700, 2 h (AID 1155).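 Further: lysis reports solute entry through the parasite surface anion channel PSAC; channel blockers reduce lysis of infected cells.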 The conditions noted are these: P. falciparum Indochina infected erythrocytes, osmotic lysis OD700; higher = more signal, called active from +8 up or from −8 down.
Assay [5] is described as follows: osmotic lysis modulators in infected erythrocytes, primary screen, PSAC antagonist project, cell-based, P. falciparum Indochina, OD700, 3 h (AID 1156). To be noted: higher = more signal, called active from +8 up or from −8 down.
The nature of assay [6]: PSAC antagonists in infected red cells, primary screen, cell-based, P. falciparum Indochina, OD700, 18 h (AID 1157). The conditions noted are these: P. falciparum Indochina infected erythrocytes, osmotic lysis OD700, 18 h; higher = more signal, called active from +8 up or from −8 down.
A short description of assay [7]: modulators of S6 phosphorylation in cells, primary screen, cell-based, A549, cytoblot, luminescence, serum-stimulated (AID 1158).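 Further: serum-stimulated A549 lung adenocarcinoma cells; signal is phosphorylated S6 detected by cytoblot immunostaining with HRP secondary.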 To be noted: A549 phospho-S6 cytoblot, 5 h, higher = more signal.
The target of assay [8] is NADPH oxidase 2 (Homo sapiens) (UniProt P04839). Briefly: NOX2-dependent H2O2 signal modulators, primary screen, NOX inhibitor project, cell-based, HEK293-NOX2, PMA-stimulated, Amplex Red fluorescence (AID 1159). Further: test concentration not given here. To be noted: 45 min, higher = more signal, called active from +8 up or from −8 down.
Sequence of NADPH oxidase 2 (Homo sapiens) (P04839 whole entry, looked up): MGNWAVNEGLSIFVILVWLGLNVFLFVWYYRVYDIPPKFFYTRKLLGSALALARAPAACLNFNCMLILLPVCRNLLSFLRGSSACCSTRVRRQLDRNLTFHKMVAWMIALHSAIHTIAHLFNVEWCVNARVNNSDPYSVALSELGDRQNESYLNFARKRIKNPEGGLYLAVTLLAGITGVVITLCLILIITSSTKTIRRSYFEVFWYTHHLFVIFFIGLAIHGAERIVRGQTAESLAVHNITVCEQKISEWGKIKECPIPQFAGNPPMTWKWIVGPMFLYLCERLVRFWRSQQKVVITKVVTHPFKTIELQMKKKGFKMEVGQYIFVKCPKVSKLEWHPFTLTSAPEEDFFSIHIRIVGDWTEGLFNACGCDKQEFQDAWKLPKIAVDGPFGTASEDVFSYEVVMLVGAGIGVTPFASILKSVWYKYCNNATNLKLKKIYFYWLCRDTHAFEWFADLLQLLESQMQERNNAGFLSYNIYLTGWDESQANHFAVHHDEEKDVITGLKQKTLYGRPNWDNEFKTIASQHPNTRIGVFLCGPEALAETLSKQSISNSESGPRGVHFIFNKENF
Assay [9] deals with NADPH oxidase 4 (Homo sapiens) (UniProt Q9NPH5). The experiment in a line: NOX4-dependent H2O2 signal modulators, primary screen, NOX inhibitor project, cell-based, HEK293-NOX4, tetracycline-induced, Amplex Red fluorescence (AID 1160). The conditions noted are these: 45 min, higher = more signal, called active from +8 up or from −8 down.
Sequence of NADPH oxidase 4 (Homo sapiens) (Q9NPH5 whole entry, looked up): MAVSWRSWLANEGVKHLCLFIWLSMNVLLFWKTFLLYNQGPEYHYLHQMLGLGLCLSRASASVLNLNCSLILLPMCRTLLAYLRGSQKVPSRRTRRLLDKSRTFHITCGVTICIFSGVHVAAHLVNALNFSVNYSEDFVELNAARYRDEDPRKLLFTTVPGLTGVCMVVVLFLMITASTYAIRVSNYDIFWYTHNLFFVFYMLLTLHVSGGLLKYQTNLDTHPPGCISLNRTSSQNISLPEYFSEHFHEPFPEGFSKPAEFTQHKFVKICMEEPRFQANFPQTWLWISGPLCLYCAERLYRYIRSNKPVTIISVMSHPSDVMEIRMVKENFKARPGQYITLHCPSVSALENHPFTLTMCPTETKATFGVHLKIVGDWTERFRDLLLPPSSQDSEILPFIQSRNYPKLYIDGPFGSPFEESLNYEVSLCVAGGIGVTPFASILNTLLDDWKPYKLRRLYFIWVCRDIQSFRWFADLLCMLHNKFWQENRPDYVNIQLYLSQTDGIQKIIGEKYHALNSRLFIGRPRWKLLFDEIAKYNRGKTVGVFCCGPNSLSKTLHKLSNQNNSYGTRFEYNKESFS
Assay [10] has as its target NADPH oxidase 5 (Homo sapiens) (UniProt Q96PH1). The experiment in a line: NOX5-dependent H2O2 signal modulators, primary screen, NOX inhibitor project, cell-based, HEK293-NOX5, Amplex Red fluorescence (AID 1161). To be noted: HEK293-NOX5, ionomycin, 45 min, higher = more signal.
A short description of assay [11]: A549 cell viability effects, profiling panel, calcein-AM fluorescence, 48 h, basal (AID 1162). Further: test concentration not given here. To be noted: higher = more signal.
A short description of assay [12]: adipocyte viability effects, profiling panel, cell-based, 3T3-L1 adipocytes, calcein-AM fluorescence, 48 h, basal (AID 1163). Further: test concentration not given here. To be noted: 3T3-L1 adipocytes viability, higher = more signal.
A short description of assay [13]: HepG2 cell viability effects, profiling panel, calcein-AM fluorescence, 48 h, basal (AID 1164). Further: test concentration not given here. To be noted: higher = more signal.
The nature of assay [14]: MM1S cell viability effects, profiling panel, calcein-AM fluorescence, 48 h, basal (AID 1165).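 Further: viability of MM1S multiple myeloma cells under basal unstimulated conditions; test concentration not given here.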 To be noted: higher = more signal.
Assay [15] can be described thus: basal RPMI8226 viability, no added stimulus, profiling panel, cell-based, calcein-AM fluorescence, 48 h, PK04 Diversity Set (AID 1166).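 Further: cells grown under basal conditions without added stimulus; test concentration not given here.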 To be noted: RPMI8226 myeloma viability, higher = more signal.
Assay [16] is described as follows: basal HepG2 mitochondrial membrane potential changes, profiling panel, cell-based, JC-1 fluorescence, 24 h, 100 nL compound (AID 1167). Further: test concentration not given here. The conditions noted are these: higher = more signal.
Assay [17] is described as follows: basal 3T3-L1 adipocyte mitochondrial potential changes, profiling panel, cell-based, JC-1 fluorescence, 3T3-L1 adipocytes, 24 h, 100 nL compound (AID 1168). Further: test concentration not given here. The conditions noted are these: JC-1 mitochondrial fluorescence, higher = more signal, called active from +8 up or from −8 down.
Assay [18] in a line: basal RPMI8226 mitochondrial membrane potential changes, profiling panel, cell-based, JC-1 fluorescence, 24 h, 100 nL compound (AID 1169). Further: test concentration not given here. The conditions noted are these: RPMI8226 myeloma, JC-1 mitochondrial potential fluorescence, higher = more signal.
A short description of assay [19]: basal MM1S mitochondrial membrane potential changes, profiling panel, cell-based, JC-1 fluorescence, 24 h, 100 nL compound (AID 1170). Further: test concentration not given here. The conditions noted are these: higher = more signal.
The nature of assay [20]: A549 lung cancer cell viability effects, profiling panel, resazurin fluorescence, 24 h, PK04 Diversity Set (AID 1171). Further: test concentration not given here. To be noted: higher = more signal, called active from +8 up or from −8 down. A general note: Resazurin is reduced to fluorescent resorufin, in cell work by metabolically active cells.

Calls of active or inactive are those of the source.

Sequence of NADPH oxidase 5 (Homo sapiens) (Q96PH1 whole entry, looked up): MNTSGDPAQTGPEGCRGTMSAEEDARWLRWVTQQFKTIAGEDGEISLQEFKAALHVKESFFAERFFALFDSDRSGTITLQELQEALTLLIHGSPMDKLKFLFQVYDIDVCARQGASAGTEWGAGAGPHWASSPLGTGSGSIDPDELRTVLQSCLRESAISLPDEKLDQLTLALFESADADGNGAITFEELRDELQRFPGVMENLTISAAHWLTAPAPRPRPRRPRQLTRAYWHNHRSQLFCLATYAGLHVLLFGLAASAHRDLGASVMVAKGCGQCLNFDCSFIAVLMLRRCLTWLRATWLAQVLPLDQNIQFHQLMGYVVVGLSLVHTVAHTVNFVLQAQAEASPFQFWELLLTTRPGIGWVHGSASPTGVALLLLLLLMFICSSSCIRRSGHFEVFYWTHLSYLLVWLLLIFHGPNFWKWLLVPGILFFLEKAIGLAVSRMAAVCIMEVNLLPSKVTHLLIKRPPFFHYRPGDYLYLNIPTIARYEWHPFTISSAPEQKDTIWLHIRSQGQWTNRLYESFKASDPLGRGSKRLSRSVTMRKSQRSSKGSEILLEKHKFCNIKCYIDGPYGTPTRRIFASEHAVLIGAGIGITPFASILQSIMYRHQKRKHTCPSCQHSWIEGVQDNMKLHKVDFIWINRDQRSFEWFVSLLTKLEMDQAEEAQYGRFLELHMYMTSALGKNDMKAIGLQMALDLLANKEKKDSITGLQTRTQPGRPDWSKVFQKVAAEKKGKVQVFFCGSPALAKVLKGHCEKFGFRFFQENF

In the case of `O=C1C2C=CC(C(O)c3cccc4ccccc34)N(Nc3ccccc3)C2C(=O)N1c1ccccc1` (stereo not given), the z-score was -0.692 (inactive) in assay [1]; 8.49 (active) in [3]; 2.06 (inactive) in [4]; 0.214 (inactive) in assay [5]; 1.41 (inactive) in assay [6]; -0.594 in assay [7]. The z-score is -0.627 (inactive) in assay [8]; -3.83 (inactive) in assay [9]; -3.17 in assay [10]; 0.112 in assay [11]; -1.54 in assay [12]; 0.22 in [13]. The z-score was -0.624 in assay [14]; -1.52 in assay [15]; -1.09 in assay [16]; -0.209 (inactive) in assay [17]; -0.408 in assay [18]; -0.318 in assay [19]. Further, the z-score in [20] is -0.854 (inactive). In [2], the composite z-score came to 0.528.

As to `O=C(C=C(CC(O)c1cccc(Cl)c1)OCCF)OCCF` (stereo not given), the z-score in [1] was 0.597 (inactive); in [3], 1.35 (inactive); in assay [4], -0.385 (inactive); in assay [5] it was -0.0116 (inactive); in assay [6], -1.67 (inactive); in [7], 0.785. In addition, the z-score in assay [8] was 0.176 (inactive); in [9] it was -0.15 (inactive); in [10] it was 0.305; in assay [11] it was 0.595; in assay [12] it was 0.642; in assay [13] it was 0.989. The z-score is 0.947 in assay [14]; -0.667 in assay [15]; 0.586 in assay [16]; 0.869 (inactive) in assay [17]; 0.0309 in assay [18]; -0.273 in assay [19]. Besides, in assay [20], the z-score is 0.135 (inactive). For the same compound, the composite z-score in [2] is -0.0694.

With `COCCOC(=O)N1C(=O)[C@@]2(c3cc(C#CCNC(N)=O)ccc31)[C@H](c1ccc(OCCO)cc1)N1[C@H](c3ccccc3)[C@H](c3ccccc3)OC(=O)[C@H]1[C@@H]2C(=O)N1CCN(c2ncccn2)CC1`, the z-score in assay [1] is -0.283 (inactive); in [3] it was 4.15 (inactive); in assay [4] it was 1.81 (inactive); in assay [5], 0.428 (inactive); in assay [6] it was 1.05 (inactive); in [7], 0.537. Also, the z-score in assay [8] is 2.29 (inactive); in assay [9], 0.937 (inactive); in assay [10] it was 0.877; in assay [11] it was -0.142; in assay [12], 0.169; in [13], -0.123. Also, the z-score in assay [14] is -0.216; in [15] it was 0.191; in assay [16], -1.76; in assay [17], 1 (inactive); in assay [18] it was 0.118; in [19], -0.572. Further, the z-score in assay [20] is 1.28 (inactive). The composite z-score in assay [2] came to 0.209.

Regarding `Cc1ccc(S[C@]2(C(=O)O)CC(=O)N(Cc3ccccc3C(F)(F)F)[C@@H]2c2ccc(CO)cc2)cc1`, the z-score in assay [1] is 0.281 (inactive); in assay [3], 4.63 (inactive); in [4] it was 0.388 (inactive); in [5] it was 0.0934 (inactive); in assay [6], 0.231 (inactive); in assay [7], -0.854. Further, the z-score in assay [8] was 0.375 (inactive); in [9], 0.152 (inactive); in assay [10] it was 0.476; in assay [11], 0.391; in assay [12] it was -0.208; in assay [13] it was 0.775. Further, the z-score is -0.804 in [14]; 0.393 in [15]; 0.143 in assay [16]; 0.998 (inactive) in assay [17]; 0.171 in [18]; -0.446 in assay [19]. Besides, the z-score in [20] was 0.142 (inactive). In [2], the composite z-score is -0.109.

Consider `CC(C)(C)OC(=O)CC[C@@]1(C(=O)N2CCCCC2)N=C(c2ccc(OCCCO)cc2)O[C@@H]1c1ccccc1N=[N+]=[N-]`, for which the z-score in [1] was 1.71 (inactive); in assay [3], 30.3 (active); in assay [4], 29.3 (active); in [5], 2.26 (inactive); in assay [6], 8.44 (active); in assay [7], -0.0394. For the same compound, the z-score was -2.98 (inactive) in assay [8]; 1.03 (inactive) in assay [9]; -1.47 in assay [10]; 0.611 in assay [11]; -0.351 in [12]; 0.733 in assay [13]. Further, the z-score in [14] is -0.993; in [15], -2.16; in assay [16], 1.52; in [17], 3.17 (inactive); in assay [18], -1.1; in assay [19], -0.993. In addition, the z-score in assay [20] is -0.328 (inactive). In addition, in assay [2], the composite z-score is 0.432.

On to `C=CC[C@@]1(C(=O)NCCN2CCOCC2)N=C(c2ccc(OCCCO)cc2)O[C@@H]1c1ccccc1`, for which the z-score is -0.302 (inactive) in assay [1]; 18.7 (active) in assay [3]; 3.03 (inactive) in assay [4]; 1.55 (inactive) in assay [5]; 0.863 (inactive) in assay [6]; -0.501 in assay [7]. The z-score was 0.48 (inactive) in assay [8]; 0.62 (inactive) in assay [9]; -0.092 in [10]; -0.181 in assay [11]; 0.458 in assay [12]; -0.253 in assay [13]. The z-score is 0.672 in assay [14]; 0.418 in assay [15]; 0.603 in assay [16]; -0.672 (inactive) in assay [17]; 0.574 in [18]; 0.4 in assay [19]. In addition, the z-score in assay [20] was 1.28 (inactive). Besides, in assay [2], the composite z-score was 0.562.

Regarding `C[N+](C)(C)CCCCCCNC(=O)[C@@H]1C[C@@H]2C(=O)NCC(=O)N2[C@@H]1c1cccc(OCCO)c1`, the z-score was 1.73 (inactive) in [1]; 3.17 (inactive) in [3]; -1.25 (inactive) in [4]; 1.56 (inactive) in assay [5]; -1.95 (inactive) in [6]; 0.927 in [7]. Also, the z-score was -2.72 (inactive) in assay [8]; -4.12 (inactive) in [9]; -5.67 in assay [10]; -0.308 in assay [11]; 0.867 in assay [12]; -1.2 in assay [13]. For the same compound, the z-score in assay [14] is -2.7; in assay [15], 0.422; in assay [16], -0.844; in assay [17], -0.0181 (inactive); in assay [18], -0.0934; in assay [19] it was -1.39. Moreover, the z-score in assay [20] was 1.46 (inactive). In [2], the composite z-score was 0.197.

For `CN(C)C(=O)[C@@]1(CCC(=O)OC(C)(C)C)COC(c2ccc(OCCCO)cc2)=N1`, the z-score was 0.752 (inactive) in [1]; 9.27 (active) in assay [3]; 0.536 (inactive) in assay [4]; -0.674 (inactive) in assay [5]; 0.198 (inactive) in assay [6]; -0.449 in [7]. Further, the z-score in [8] was -0.0773 (inactive); in assay [9], 0.829 (inactive); in assay [10] it was 0.655; in assay [11], 0.236; in assay [12] it was -0.417; in assay [13] it was 0.306. Also, the z-score in assay [14] was 0.0475; in [15] it was 0.0972; in assay [16], -0.868; in assay [17] it was 0.0942 (inactive); in assay [18] it was 0.0733; in [19], -1.14. In assay [20], the z-score is 0.594 (inactive). The same compound returned a composite z-score in assay [2] of 0.3.

Take `Cc1ccc(S[C@]2(C(=O)NCc3ccccc3)CC(=O)N(C3Cc4ccccc4C3)[C@@H]2c2ccc(CO)cc2I)cc1`: the z-score in assay [1] is 3.36 (inactive); in assay [3], 3.94 (inactive); in [4], -0.533 (inactive); in assay [5], -0.406 (inactive); in assay [6] it was -0.63 (inactive); in assay [7] it was 1.58. The z-score in assay [8] was 0.542 (inactive); in [9], -0.966 (inactive); in assay [10] it was 1.42; in assay [11], 1.38; in assay [12] it was -0.196; in [13] it was 1.54. Further, the z-score is -2.33 in assay [14]; -1.52 in [15]; 0.353 in assay [16]; 0.698 (inactive) in assay [17]; -0.686 in [18]; -0.972 in assay [19]. Also, the z-score in [20] is -0.862 (inactive). The composite z-score in assay [2] amounted to 0.0049.

Source of the values: PubChem BioAssay.
